Reference: PubChem BioAssay AID1159580 (chemical genetic matrix, 2015)
The campaign covered roughly 5,500 compounds. About 2,000 (36%) were called active. Roughly 18% stayed inconclusive and do not appear here. Rule as the data show it: active = normalized growth mostly below about 0.91 (no sharp cut-off); inconclusive = no clear call, values can overlap the other calls; inactive = mostly above about 0.92. Some of the results follow.

Experiment: chemical genetic growth profiling, strain panel (AID 1159580);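 also: tested at 20 µM; growth read once vehicle control cultures reached saturation at 30 °C; 1 = growth at the plate median or of vehicle wells; lower values mean less growth of the strain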
Conditions: S. cerevisiae deletion strains, growth OD

Measured: normalized growth

N=C(N)c1ccc(OCCCCCOc2ccc(C(=N)N)cc2)cc1
active: locus YBR279W, strain paf1, stronger effect = lower value 0.93 | locus YCL029C, strain bik1, stronger effect = lower value 0.89 | locus YCL061C, strain MRC1, stronger effect = lower value 0.916 | locus YDR101C, strain arx1, stronger effect = lower value 0.875 | locus YDR159W, strain sac3, stronger effect = lower value 0.85 | locus YDR318W, strain mcm21, stronger effect = lower value 0.878 | locus YDR502C, strain sam2, stronger effect = lower value 0.907 | locus YER015W, strain faa2, stronger effect = lower value 0.922 | locus YGL086W, strain mad1, stronger effect = lower value 0.874 | locus YGL173C, strain kem1, stronger effect = lower value 0.865 | locus YGL253W, strain hxk2, stronger effect = lower value 0.8 | locus YHR079C, strain IRE1 (second series), stronger effect = lower value 0.888 | locus YHR200W, strain rpn10, stronger effect = lower value 0.871 | locus YIL125W, strain kgd1, stronger effect = lower value 0.903 | locus YJL168C, strain set2, stronger effect = lower value 0.925
inactive: locus YAL013W, strain DEP1, stronger effect = lower value 1 | locus YAL021C, strain ccr4, stronger effect = lower value 0.908 | locus YAL026C, strain drs2, stronger effect = lower value 0.951 | locus YAL030W, strain snc1, stronger effect = lower value 0.935 | locus YBL061C, strain skt5, stronger effect = lower value 0.966 | locus YBR009C, strain hhf1, stronger effect = lower value 0.952 | locus YBR021W, strain FUR4, stronger effect = lower value 1.07 | locus YBR023C, strain chs3, stronger effect = lower value 0.986 | locus YBR171W, strain sec66, stronger effect = lower value 0.946 | locus YBR229C, strain ROT2, stronger effect = lower value 0.978 | locus YBR231C, strain swc5, stronger effect = lower value 0.919 | locus YCL011C, strain gbp2, stronger effect = lower value 0.945 | locus YCL016C, strain dcc1, stronger effect = lower value 0.939 | locus YCL069W, strain vba3, stronger effect = lower value 0.963 | locus YCR088W, strain abp1, stronger effect = lower value 0.966 | locus YDL005C, strain med2, stronger effect = lower value 0.979 | locus YDL035C, strain GPR1, stronger effect = lower value 0.901 | locus YDL040C, strain nat1, stronger effect = lower value 0.965 | locus YDL074C, strain BRE1, stronger effect = lower value 0.942 | locus YDL101C, strain DUN1, stronger effect = lower value 0.989 | locus YDL134C, strain PPH21, stronger effect = lower value 0.955 | locus YDL185W, strain tfp1, stronger effect = lower value 0.964 | locus YDL192W, strain arf1, stronger effect = lower value 0.933 | locus YDR001C, strain nth1, stronger effect = lower value 0.974 | locus YDR069C, strain doa4, stronger effect = lower value 1 | locus YDR137W, strain rgp1, stronger effect = lower value 1 | locus YDR150W, strain NUM1, stronger effect = lower value 0.989 | locus YDR162C, strain NBP2, stronger effect = lower value 0.941 | locus YDR195W, strain ref2 0.968 | locus YDR297W, strain sur2, stronger effect = lower value 0.958 | locus YDR334W, strain swr1, stronger effect = lower value 0.958 | locus YDR335W, strain msn5, stronger effect = lower value 0.977 | locus YDR388W, stronger effect = lower value 0.938 | locus YDR392W, strain spt3, stronger effect = lower value 0.808 | locus YEL003W, strain gim4, stronger effect = lower value 0.929 | locus YEL037C, strain rad23, stronger effect = lower value 0.945 | locus YEL061C, strain CIN8 (second series), stronger effect = lower value 0.945 | locus YEL061C, strain CIN8, stronger effect = lower value 0.965 | locus YER016W, strain bim1, stronger effect = lower value 0.963 | locus YER110C, stronger effect = lower value 0.95 | locus YER111C, strain swi4, stronger effect = lower value 0.967 | locus YER155C, strain BEM2 (second series), stronger effect = lower value 0.874 | locus YER155C, strain BEM2, stronger effect = lower value 0.986 | locus YER167W, strain BCK2, stronger effect = lower value 0.915 | locus YFR010W, strain ubp6, stronger effect = lower value 0.954 | locus YGL078C, strain dbp3, stronger effect = lower value 0.929 | locus YGL167C, strain pmr1, stronger effect = lower value 0.974 | locus YGL227W, strain vid30, stronger effect = lower value 0.984 | locus YGL240W, strain doc1, stronger effect = lower value 0.991 | locus YGL248W, strain PDE1, stronger effect = lower value 0.964 | locus YGR078C, strain PAC10, stronger effect = lower value 0.947 | locus YGR135W, strain pre9, stronger effect = lower value 0.937 | locus YGR229C, strain SMI1, stronger effect = lower value 0.929 | locus YGR252W, strain gcn5, stronger effect = lower value 0.819 | locus YHR013C, strain ard1, stronger effect = lower value 1.09 | locus YHR027C, strain rpn1, stronger effect = lower value 0.946 | locus YHR030C, strain SLT2, stronger effect = lower value 0.974 | locus YHR094C, strain hxt1, stronger effect = lower value 0.94 | locus YHR129C, strain ARP1, stronger effect = lower value 0.968 | locus YHR142W, strain chs7, stronger effect = lower value 0.972 | locus YIL066C, strain RNR3, stronger effect = lower value 0.917 | locus YIL073C, strain SPO22, stronger effect = lower value 0.675 | locus YIR030C, strain dcg1, stronger effect = lower value 0.93 | locus YJL092W, strain hpr5, stronger effect = lower value 0.919 | locus YJL095W, strain BCK1 (second series), stronger effect = lower value 0.959 | locus YJL095W, strain BCK1, stronger effect = lower value 0.892 | locus YJL115W, strain asf1, stronger effect = lower value 0.923 | locus YJL129C, strain trk1, stronger effect = lower value 0.995 | locus YJL134W, strain LCB3, stronger effect = lower value 0.967 | locus YJL154C, strain vps35, stronger effect = lower value 0.989 | locus YJL164C, strain tpk1, stronger effect = lower value 0.974 | locus YJL166W, strain qcr8, stronger effect = lower value 0.978 | locus YJL187C, strain SWE1 (second series), stronger effect = lower value 0.929
